From PubChem BioAssay (Tox21)
Inconclusive results are not listed. Active and inactive are the calls of the source. Unless noted, calls come from the whole dose curve; as a rule, active = well fitted curve in the direction sought with a large enough effect in the repeat runs; inconclusive = weak or mixed curves; inactive = no such curve, though single readings can be large; an effect the other way counts as inactive or inconclusive.

Experiments:
[1] = target: Retinoic acid receptor RXR-alpha (Homo sapiens) (UniProt P19793); assay: qHTS assay to identify small molecule agonists of the RXR signaling pathway (AID 1159527; calls by dose curve; note: nearly all actives have a fitted effect of over 35% in size)
Outline: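 Read-out: beta-lactamase FRET ratio (405 nm excitation, 460 and 530 nm emission) after 2 hr substrate loading at room temperature. Cells were RXR-alpha-UAS-bla HEK 293T treated with compounds for 16 hr in 2% charcoal-stripped FBS medium.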

[2] = qHTS assay to identify small molecule agonists of the RXR signaling pathway - cell viability counter screen (AID 1159529); note: series mostly up to about 77 µM; nearly all actives have a fitted effect of over 50% in size
Outline: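 HEK 293T RXRa-bla cells, 2% CS-FBS; 5 h settle; cpd 16 h 37 C, 5% CO2; CellTiter-Glo 30 min RT, luminescence. Tetraoctyl ammonium bromide as positive control.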

[3] = qHTS assay to identify small molecule antagonists of the retinoid acid receptor (RAR) signaling pathway - cell viability counter screen (AID 1159551); note: nearly all actives have a fitted effect of over 35% in size
Outline: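 Following overnight attachment, C3RL4 reporter cells received DMSO-dissolved compounds and then retinol (1 uM final). Six hours later at 37 C, ATP content was measured by CellTiter-Glo luminescence.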

[4] = qHTS assay to identify small molecule antagonists of the retinoic acid receptor (RAR) signaling pathway (AID 1159552; note: nearly all actives have a fitted effect of over 50% in size)
Outline: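 Cells of the C3RL4 line were seeded, incubated overnight, then dosed with compounds in DMSO followed immediately by retinol (1 uM final). Six hours later luciferase detection reagent went in; signal was measured after 30 min at RT.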

[5] = qHTS assay to identify small molecule agonists of the retinoic acid receptor (RAR) signaling pathway (AID 1159553)
Outline: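 Cell line C3RL4, RARE luciferase reporter. Treatment: compounds in DMSO, 6 hr, 37 C, 5% CO2, after overnight plating. Detection: luminescence, 30 min RT after reagent.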

[6] = qHTS assay to identify small molecule antagonists of the estrogen related receptor (ERR) signaling pathway from Tox21 library - cell viability counter screen (AID 1224834); note: nearly all actives have a fitted effect of over 30% in size
Outline: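 Viability readout (CellTiter-Fluor fluorescence, 30 min at 37 C) multiplexed with the ERR assay; cells treated 17.5 h at 37 C with compounds delivered in DMSO.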

[7] = target: Luciferin 4-monooxygenase (Photinus pyralis) (UniProt P08659); assay: qHTS assay to identify small molecule inhibitors of firefly luciferase (AID 1224835); note: series mostly up to about 120 µM; nearly all actives have a fitted effect of over 25% in size
Outline: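 Inhibition of purified Photinus luciferase is measured by luminescence. Substrate levels (D-luciferin, ATP) sit at their KM values. Each compound is tested in a concentration series.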

[8] = qHTS assay to identify small molecule agonists of the constitutive androstane receptor (CAR) signaling pathway - cell viability counter screen (AID 1224836); note: series mostly up to about 92 µM; nearly all actives have a fitted effect of over 45% in size
Outline: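 HepG2-CYP2B6-hCAR, 2500 cells/well, 4 h pre-incubation; cpd 15 conc + PK11195 0.75 uM final; 23 h, 37 C/5% CO2; CellTiter-Fluor, fluorescence.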

[9] = qHTS assay to identify small molecule antagonists of the constitutive androstane receptor (CAR) signaling pathway - cell viability counter screen (AID 1224837); note: series mostly up to about 92 µM; nearly all actives have a fitted effect of over 45% in size
Outline: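 Fluorescence from CellTiter-Fluor served as the viability signal. Human hepatoma HepG2 cells stably bearing hCAR and CYP2B6-2.2kb received compound plus CITCO (50 nM final) for 23 hr.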

[10] = target: Nuclear receptor subfamily 1 group I member 3 (Homo sapiens) (UniProt Q14994); assay: qHTS assay to identify small molecule antagonists of the constitutive androstane receptor (CAR) signaling pathway (AID 1224838);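 note: HepG2 cells stably expressing hCAR with CYP2B6 luciferase reporter stimulated by CITCO; nearly all actives have a fitted effect of over 40% in size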
Outline: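 Quantitative HTS in double-stable HepG2-CYP2B6-hCAR cells. After 4 h plating, cells get compound (15 concentrations) and CITCO at 50 nM final, incubate 24 h at 37 C, then ONE-Glo luminescence is read.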

[11] = target: Nuclear receptor subfamily 1 group I member 3 (Homo sapiens) (UniProt Q14994); assay: qHTS assay to identify small molecule agonists of the constitutive androstane receptor (CAR) signaling pathway (AID 1224839);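 note: HepG2 cells stably carrying human CAR and a CYP2B6 luciferase reporter; series mostly up to about 92 µM; nearly all actives have a fitted effect of over 15% in size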
Outline: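 HepG2-CYP2B6-hCAR cells, 2500/well, 4 h pre-incubation; compounds 15 conc.; PK11195 0.75 uM final; 24 h, 37 C/5% CO2; ONE-Glo luciferase read.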

[12] = qHTS assay to identify small molecule antagonists of the estrogen related receptor signaling pathway with the pleiotropic PPARgamma coactivator (PGC) from Tox21 10K library - cell viability counter screen (AID 1224840; active = well fitted cell-killing curve with a large enough effect in the repeat runs, not every such curve was filed as active; note: nearly all actives have a fitted effect of over 40% in size)
Outline: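 Compounds in DMSO, alongside positive and negative controls, were pinned onto PGC/ERR cells (2,000 per well). Exposure lasted 17.5 hours at 37 C, followed by a 30-minute CellTiter-Fluor incubation and fluorescence reading.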

[13] = qHTS assay to identify small molecule antagonists of the estrogen related receptor signaling pathway with the pleiotropic PPARgamma coactivator (PGC) from Tox21 10K library (AID 1224841; call rule not given here; note: series mostly up to about 92 µM; actives are mostly falling curves and most rising ones were filed inactive; nearly all actives have a fitted effect of over 50% in size)
Outline: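 Compound exposure ran 18 hours at 37 C in PGC/ERR cells (2,000/well) that had first rested 6 hours in a 37 C/5% CO2 incubator. Luciferase activity was then detected with One-Glo after a 30-minute room-temperature step.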

[14] = qHTS assay to identify small molecule agonists of the estrogen related receptor signaling pathway with the pleiotropic PPARgamma coactivator (PGC) from Tox21 10K library (AID 1224842); note: nearly all actives have a fitted effect of over 15% in size
Outline: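 Luminescence from One-Glo (30 min, room temperature) measured after PGC/ERR cells had 18 h at 37 C with pinned compound (23 nL in DMSO). Cells had been seeded at 2,000 per well and pre-incubated 6 h.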

Measured: Potency

Chain of Retinoic acid receptor RXR-alpha (Homo sapiens) (P19793 whole entry, looked up): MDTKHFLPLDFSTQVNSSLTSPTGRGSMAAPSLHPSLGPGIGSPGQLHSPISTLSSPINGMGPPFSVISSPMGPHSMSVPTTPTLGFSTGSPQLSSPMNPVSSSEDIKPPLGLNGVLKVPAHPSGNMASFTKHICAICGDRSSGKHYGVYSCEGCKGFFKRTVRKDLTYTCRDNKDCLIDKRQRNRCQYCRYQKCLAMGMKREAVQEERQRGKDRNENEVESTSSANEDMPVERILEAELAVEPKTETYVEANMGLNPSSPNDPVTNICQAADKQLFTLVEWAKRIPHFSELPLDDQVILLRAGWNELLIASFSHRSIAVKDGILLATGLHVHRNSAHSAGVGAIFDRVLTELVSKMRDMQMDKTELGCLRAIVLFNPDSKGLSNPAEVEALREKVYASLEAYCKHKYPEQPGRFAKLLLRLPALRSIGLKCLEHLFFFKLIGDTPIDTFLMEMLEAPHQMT
Chain of Luciferin 4-monooxygenase (Photinus pyralis) (P08659 whole entry, looked up): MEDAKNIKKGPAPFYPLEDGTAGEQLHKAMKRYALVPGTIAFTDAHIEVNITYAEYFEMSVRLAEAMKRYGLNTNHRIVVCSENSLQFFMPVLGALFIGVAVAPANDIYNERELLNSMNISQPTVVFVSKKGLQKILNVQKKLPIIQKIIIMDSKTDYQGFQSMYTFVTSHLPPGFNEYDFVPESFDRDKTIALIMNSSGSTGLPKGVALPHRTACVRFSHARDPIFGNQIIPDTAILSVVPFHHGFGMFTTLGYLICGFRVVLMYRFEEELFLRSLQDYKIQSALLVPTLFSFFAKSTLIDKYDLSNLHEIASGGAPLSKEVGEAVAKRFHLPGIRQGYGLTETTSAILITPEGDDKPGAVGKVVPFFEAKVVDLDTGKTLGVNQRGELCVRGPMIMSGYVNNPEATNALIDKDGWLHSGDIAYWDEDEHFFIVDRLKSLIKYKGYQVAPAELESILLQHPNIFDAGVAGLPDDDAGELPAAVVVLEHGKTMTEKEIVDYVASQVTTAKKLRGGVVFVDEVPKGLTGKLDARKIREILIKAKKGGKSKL
Chain of Nuclear receptor subfamily 1 group I member 3 (Homo sapiens) (Q14994 whole entry, looked up): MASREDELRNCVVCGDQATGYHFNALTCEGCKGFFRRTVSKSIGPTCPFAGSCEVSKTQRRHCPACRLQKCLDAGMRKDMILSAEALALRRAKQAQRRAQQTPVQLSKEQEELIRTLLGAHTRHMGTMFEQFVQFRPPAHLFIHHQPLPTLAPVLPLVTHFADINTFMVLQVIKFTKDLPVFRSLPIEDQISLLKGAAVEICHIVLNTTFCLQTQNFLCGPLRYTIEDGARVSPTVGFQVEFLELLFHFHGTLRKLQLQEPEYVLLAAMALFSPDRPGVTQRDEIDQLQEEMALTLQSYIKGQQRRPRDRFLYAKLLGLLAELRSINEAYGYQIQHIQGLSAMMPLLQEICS

O=C(CCCN1CCN(c2ccccn2)CC1)c1ccc(F)cc1
inactive: [1] | [2] | [3] | [4] | [5] | [6] | [7] | [8] | [9] | [10] | [11] | [12] | [13] | [14]

OCCCC1CCCCC1
inactive: [1] | [2] | [3] | [4] | [5] | [6] | [7] | [8] | [9] | [10] | [11] | [12] | [13] | [14]

CCOc1ccc(C(=O)OCCN(CC)CC)cc1
inactive: [1] | [2] | [3] | [4] | [5] | [6] | [7] | [8] | [9] | [10] | [11] | [12] | [13]

CC(C)OC(=O)c1ccccc1
inactive: [1] | [2] | [3] | [4] | [5] | [6] | [7] | [8] | [9] | [10] | [11] | [12] | [13] | [14]

O=C1CCCC(=O)C1
inactive: [1] | [2] | [3] | [4] | [5] | [6] | [7] | [8] | [9] | [10] | [11] | [12] | [13] | [14]

C[N+](C)(C)CC(O)CC(=O)[O-] (configuration not stated)
inactive: [1] | [2] | [3] | [4] | [5] | [6] | [7] | [8] | [9] | [10] | [11] | [12] | [13] | [14]

CC/C=C\CC/C=C/C(OCC)OCC
inactive: [1] | [2] | [3] | [4] | [5] | [6] | [7] | [8] | [9] | [10] | [11] | [12] | [13]

O=C(O)Cc1ccc(CCNS(=O)(=O)c2ccc(Cl)cc2)cc1
inactive: [1] | [2] | [3] | [4] | [5] | [6] | [7] | [8] | [9] | [10] | [11] | [12] | [13] | [14]

CCCCCCCCCCCCCCCCC
inactive: [1] | [2] | [3] | [4] | [5] | [6] | [7] | [8] | [9] | [10] | [11] | [12] | [13]

CC1(C)C(O)C(C)(C)C1O (configuration not stated)
inactive: [1] | [2] | [3] | [4] | [5] | [6] | [7] | [8] | [9] | [10] | [11] | [12] | [13]

COC(=O)CC(C)=O
inactive: [1] | [2] | [3] | [4] | [5] | [6] | [7] | [8] | [9] | [10] | [11] | [12] | [13] | [14]

CCCCOCCOCCOCCCC
inactive: [1] | [2] | [3] | [4] | [5] | [6] | [7] | [8] | [9] | [10] | [11] | [12] | [13]

CCS(=O)(=O)c1ccc(OC)c(C(=O)OC)c1
inactive: [1] | [2] | [3] | [4] | [5] | [6] | [7] | [8] | [9] | [10] | [11] | [12] | [13]

CC(C)CNCC(C)C
inactive: [1] | [2] | [3] | [4] | [5] | [6] | [7] | [8] | [9] | [10] | [11] | [12] | [13] | [14]

CC(=O)Nc1ccc(S(N)(=O)=O)cc1
inactive: [1] | [2] | [3] | [4] | [5] | [6] | [7] | [8] | [9] | [10] | [11] | [12] | [13]

CCCCNC(=O)NCCCC
inactive: [1] | [2] | [3] | [4] | [5] | [6] | [7] | [8] | [9] | [10] | [11] | [12] | [13] | [14]

NC(=O)Nc1ccccc1
inactive: [1] | [2] | [3] | [4] | [5] | [6] | [7] | [8] | [9] | [10] | [11] | [12] | [13]

CCCCCOC(=O)CCCCC
inactive: [1] | [2] | [3] | [4] | [5] | [6] | [7] | [8] | [9] | [10] | [11] | [12] | [13]

CN1N=C(C(N)=O)CCC1=O
inactive: [1] | [2] | [3] | [4] | [5] | [6] | [7] | [8] | [9] | [10] | [11] | [12] | [13] | [14]
